From PubChem
Hits are enriched below; roughly 3.6% of the tested compounds scored in any of these assays.
mHTT-CaM PPI inh: mHTT-calmodulin interaction abrogation; AlphaScreen His-mHTT/GST-CaM binding, luminescence; P42858; 190,000 compounds, 3.6% hits; inhibition, % at 15 µM; AID 1671202;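 note: 0% = both proteins with DMSO and 100% = one protein alone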
Pf apPOL block: Pf-apPOL DNA polymerase inhibition; inhibition, % at 10 µM; Recombinant Pf-apPOL, molecular beacon fluorescence, 1.5 h; 210,000 compounds, 0.25% hits
An asterisk follows results filed as active; i = inactive; / = no result shown. Cut-off read from the data, not from the text of the source: active = inhibition above about 50%; inactive = the rest.

SMILES | mHTT-CaM PPI inh | Pf apPOL block
Cc1cc(OCC(=O)N2N=C3CCCCC3C2(O)C(F)(F)F)ccc1Cl (stereo not drawn) | 80* | 3
O=C(CS(=O)(=O)Cc1ccccc1)Nc1nc(-c2cc3ccccc3o2)cs1 | 1 | -6
COc1ccc(/C=C2\C=C(c3ccccc3)N(c3ccc(F)cc3)C2=O)cc1 | 53* | 5
O=C(NC(c1ccccc1Cl)c1ccc2cccnc2c1O)c1ccccc1 (stereo not drawn) | 73* | 4
Cc1cccc(-c2nccc(C3CCCN(C(=O)Cc4cccs4)C3)n2)c1 (stereo not drawn) | 9 | -2
CC1=C(C(=O)Nc2ccccc2)C(c2ccc(OCc3ccccc3)cc2)n2nnnc2N1 (stereo not drawn) | 62* | -5
CC(=O)N/C(=N\OCc1ccccc1F)c1nonc1NC(C)=O | i | -6
CCC1=NN(C(=O)c2ccc(Br)cc2)C(O)(c2ccc(OC)cc2)C1 (stereo not drawn) | 59* | -1
CC(CC(=O)N1CCN(c2ccc(F)cc2)CC1)c1ccccc1 (stereo not drawn) | 7 | -8
COc1cc(-c2nc(-c3cccs3)c(-c3cccs3)[nH]2)ccc1O | 97* | 0
Cc1ccc2c(c1)c1cccc3c1n2CCN3CCC(N)=O | 69* | -4
Cc1cc(=O)n(CC(=O)Nc2ccc(S(=O)(=O)Nc3ncccn3)cc2)cn1 | -7 | -1
O=C(Nc1ccc(Cl)c(Cl)c1)N1CCN(c2ccc(C(F)(F)F)cc2[N+](=O)[O-])CC1 | 18 | -4
O=C(Nc1ccccc1NC(=O)c1ccc2c(c1)OCO2)c1ccc2c(c1)OCO2 | -4 | -1
COc1ccc(C2Nc3ccccc3C3C=CCC32)cc1[N+](=O)[O-] (stereo not drawn) | 86* | 0
Cc1cc(C(=O)Nc2nc3c(s2)CN(C(=O)c2cccn(C)c2=O)CC3)no1 | -4 | 2
Cc1ccc([N+](=O)[O-])c2c3c([nH]c12)C(=NCCO)CCC3 | 22 | 1
O=C1OC(c2cccc([N+](=O)[O-])c2)=N/C1=C\c1cccs1 | 13 | -2
COc1ccc(C2C3=C(CCCC3=O)Nc3nc(-c4cccc(Cl)c4)nn32)cc1OC (stereo not drawn) | 18 | -6
CCOc1ccc(-c2nc(Cn3nnc(C(=O)Nc4ccccc4OC)c3C)c(C)o2)cc1 | -8 | -8
CN(C)C1CCN(Cc2ccc(C(F)(F)F)cc2)CC1CO (stereo not drawn) | 10 | -8
O=C(c1ccncc1)N1CCC(CCOc2ccc(F)cc2)CC1 | -1 | -6
CC(C)=CCC/C(C)=C/CC(C)(C)CNCCN1CCNCC1 | 85* | -5
COc1cc(OC)c(NC(=O)C2CCN(c3cc(=O)n(C)c(=O)n3C)CC2)cc1Cl | 59* | -2
CCn1cc2c3c(cccc31)CN(C(=O)Nc1cccc(F)c1C)CC2 | -3 | 1
SMILES | mHTT-CaM PPI inh | Pf apPOL block
O=C(CC1CCN(S(=O)(=O)c2cccs2)CC1)NCCCN1CCCCC1 | 2 | 2
Cc1ccc(NC(=O)N2CCCC2c2cc(C(C)C)on2)cc1Cl (stereo not drawn) | -9 | -6
CC1=NN(c2ccccc2)C(=O)/C1=C\c1cc(C)n(-c2cccc([N+](=O)[O-])c2)c1C | 0 | 4
COc1ccc(C)cc1NC(=O)C1CCCN(c2cnn(C)c(=O)c2)C1 (stereo not drawn) | 53* | -8
Nc1ncnc(Nc2ccc(Br)cc2)c1[N+](=O)[O-] | 0 | 0
O=C(c1ccccc1)N1CCC(CCNS(=O)(=O)c2ccc(Cl)cc2)CC1 | 55* | 5
Cc1ccc(-c2nn(C)c(=O)c3ccccc23)cc1S(=O)(=O)NCCCO | 0 | 95*
CCC(NS(=O)(=O)c1ccc(Cl)c([N+](=O)[O-])c1)C12CC3CC(CC(C3)C1)C2 (stereo not drawn) | 99* | -4
CC(C)CNC(=O)NCCC1CCN(S(=O)(=O)c2ccc(F)cc2)CC1 | 30 | -2
Cc1ccccc1/C=C1\C(=O)Nc2ccc(Br)cc21 | 97* | -4
CNC(=O)c1cnn2c3c(cnc12)CCCCCC3 | 0 | 2
Cc1ccc(-c2nc3ncccc3o2)cc1NC(=O)COc1ccc(Cl)cc1 | 1 | 91*
CC(=O)N1CC=C2C(C#N)=C(N)C(C#N)(C#N)C(c3cccc(Cl)c3)C2C1 (stereo not drawn) | 20 | -8
c1cc(-c2noc(-c3cccc4[nH]ccc34)n2)cc(-c2ccn[nH]2)c1 | 62* | 4
CC(C)(C)C1CC=C2C(C#N)=C(N)C(C#N)(C#N)C(c3ccccc3)C2C1 (stereo not drawn) | 25 | -10
COc1cccc(-c2ccc(CN3C(C)C(=O)N(Cc4cn(Cc5ccco5)nn4)CCS3(=O)=O)cc2)c1OC (stereo not drawn) | 2 | 0
OCCCNc1nc(-c2ccccc2Cl)c2cc(Br)ccc2n1 | 51* | -4
Cc1cc(C)n(C(C[N+](=O)[O-])c2ccc(F)cc2)n1 (stereo not drawn) | -3 | -1
O=C(c1ccc(Cl)cc1)c1cn[nH]c1-c1ccccc1O | 95* | 1
O=C(NC(Nc1ccc(I)cc1)C(Cl)(Cl)Cl)c1cccs1 (stereo not drawn) | 84* | -3
Cc1ccc(C2=N/C(=C\c3ccc(Br)cc3)C(=O)O2)cc1[N+](=O)[O-] | -1 | -8
Cc1ccc(C2C3=C(CC(c4ccco4)CC3=O)NC3=C2C(=O)c2ccccc23)cc1 (stereo not drawn) | 20 | -9
CCCC1CCc2c(sc(NC(=O)c3ccncc3)c2C(N)=O)C1 (stereo not drawn) | -5 | 66*
Cc1ccc(NC(=O)CN(C)S(=O)(=O)c2ccc3[nH]c4c(c3c2)CCCC4)c(Cl)c1 | 43 | -5
CC1(C)c2ccccc2N(CC(N)=O)C12C=Cc1cc([N+](=O)[O-])ccc1O2 (stereo not drawn) | 85* | 4
SMILES | mHTT-CaM PPI inh | Pf apPOL block
O=C(O)c1ccc(/C=C/c2ccc3cccc(O)c3n2)cc1 | 7 | 5
COc1ccc(CN2CCc3nc(N4CCN(c5ccccn5)CC4)ncc3C2)c(OC)c1 | 37 | 0
O=C(Nc1ccc(Oc2cc(C(F)(F)F)cc(C(F)(F)F)c2)cc1)c1cccs1 | / | 0
CCC(=O)NC(c1ccco1)c1cc(Cl)c2cccnc2c1O (stereo not drawn) | 100* | 6
O=C(NCCc1csc(-c2ccccc2)n1)C1CCN(C(=O)c2cccc(F)c2)CC1 | 2 | -5
COc1ccc(C2CC(c3ccccc3OC)n3nc(N)nc3N2)cc1 (stereo not drawn) | 2 | -4
COCCn1cc2c3c(cccc31)CN(C(=O)Nc1cc(Cl)ccc1C)CC2 | 11 | 0
Cc1nc2nc(S(=O)(=O)N3CCOCC3)nn2c(C)c1C | -1 | 2
